This is an account of results in PubChem BioAssay (EPA / NIEHS).

Inconclusive results are not listed. More than one record can exist for a structure, and the calls need not agree. Calls of active or inactive are those of the source. The calls were made as follows: active = hit-call score of the fitted dose curve at least 0.9, where 1 is the maximum; inconclusive = response in the unintended direction; inactive = score below 0.9. Peptide text beside a SMILES is read from it.

The target in assay [1] is rat Thyrotropin Releasing Hormone Receptor (TRH), Trhr (gene 25570) (UniProt Q01717). Description: NVS_GPCR_rTRH: NovaScreen (NVS) G Protein-Coupled Receptor Assay for rat Thyrotropin Releasing Hormone Receptor (TRH) (AID 2283329).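 Also: hit means lower bound tracer signal versus DMSO baseline.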 The gist of the method:
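Cell-free radioligand binding on rat forebrain membranes; bound tracer measured by filter-based scintillation counting 4 hours after dosing. Loss of signal versus DMSO baseline indicates displacement; primary screen at 25 uM in duplicate, actives then run in concentration series.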

The target in assay [2] is Estrogen receptor (Homo sapiens) (UniProt P03372). Kind of assay: NVS_NR_hER: NovaScreen (NVS) Nuclear Receptor Binding Assay for human Estrogen Receptor (ER) (AID 2283348). In short, it runs like this:
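Cell-free MCF7-derived ER preparation, specific radioligand displaced by test compound, read by scintillation counting 18 h post-dosing. Duplicate single-point 25 uM screen, then concentration-response confirmation; DMSO baseline.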

Assay [3] has as its target rat Peripheral-type Benzodiazepine Receptor (PBR), Tspo (gene 24230) (UniProt P16257). Description: NVS_MP_rPBR: NovaScreen (NVS) Membrane Protein Assay for rat Peripheral-type Benzodiazepine Receptor (PBR) (AID 2283335). The gist of the method:
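Single-concentration duplicate screening at 25 uM preceded concentration-series retesting of actives. Binding of a specific radioligand to rat kidney membrane PBR was read by filtration radiodetection after 1 h, with plate-wise positive and negative controls.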

Assay [4] addresses bovine Estrogen Receptor (ER), ESR1 (gene 407238) (UniProt P49884). Kind of assay: NVS_NR_bER: NovaScreen (NVS) Nuclear Receptor Binding Assay for bovine Estrogen Receptor (ER) (AID 2283345).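 Also: actives lower the bound radioligand count which means they displace the ER ligand.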 The gist of the method: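 Cell-free radioligand binding with receptor from bovine uterine membranes, read by scintillation counting 18 h after dosing. Loss of specific binding was scored against DMSO; primary screen at 25 uM in duplicate, actives then run as concentration series.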

Assay [5] addresses Sodium channel protein type 1 subunit alpha (Rattus norvegicus) (UniProt P04774). Description: NVS_IC_rNaCh_site2: NovaScreen (NVS) Ion Channel Assay for rat Sodium Channel, Site 2 (NaCh) (AID 2283322).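 Also: hit means loss of radioligand binding signal relative to DMSO so AC50 marks displacement.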 The gist of the method:
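Initial duplicate single-point testing at 25 uM, followed by concentration-response runs for actives. Binding of radioligand to rat forebrain membranes quantified after 1 h via filter-based radiodetection.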

For assay [6], the target named is rat Gamma-Aminobutyric Acid Type A Receptor, Non-Selective (GABAR-NonSelective), Gabra1 (gene 29705) (UniProt P62813). Description: NVS_LGIC_rGABAR_NonSelective: NovaScreen (NVS) Ligand-Gated Ion Channel Assay for rat Gamma-Aminobutyric Acid Type A Receptor, Non-Selective (GABAR-NonSelective) (AID 2283326). The gist of the method:
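Compounds were first screened in duplicate at 25 uM, with actives run as singleton concentration series (max 50 uM). Binding of a radioligand to rat whole-brain GABA-A preparation was measured by filtration and scintillation counting after 1 h, DMSO baseline.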

In assay [7] the target is human Opioid Receptor Mu (Opiate Mu), OPRM1 (gene 4988) (UniProt P35372). Description: NVS_GPCR_hOpiate_mu: NovaScreen (NVS) G Protein-Coupled Receptor Assay for human Opioid Receptor Mu (Opiate Mu) (AID 2283290).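 Also: hits lower bound tracer signal versus DMSO meaning displacement of the ligand.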 The gist of the method: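 Cell-free radioligand binding to membranes from CHO cells expressing the receptor; bound tracer measured by filter-based scintillation counting 2.5 hours after dosing. Loss of signal versus DMSO baseline reflects displacement; primary screen at 25 uM in duplicate, actives followed up in concentration series.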
Chain of human Opioid Receptor Mu (Opiate Mu), OPRM1 (gene 4988) (P35372 whole entry, looked up): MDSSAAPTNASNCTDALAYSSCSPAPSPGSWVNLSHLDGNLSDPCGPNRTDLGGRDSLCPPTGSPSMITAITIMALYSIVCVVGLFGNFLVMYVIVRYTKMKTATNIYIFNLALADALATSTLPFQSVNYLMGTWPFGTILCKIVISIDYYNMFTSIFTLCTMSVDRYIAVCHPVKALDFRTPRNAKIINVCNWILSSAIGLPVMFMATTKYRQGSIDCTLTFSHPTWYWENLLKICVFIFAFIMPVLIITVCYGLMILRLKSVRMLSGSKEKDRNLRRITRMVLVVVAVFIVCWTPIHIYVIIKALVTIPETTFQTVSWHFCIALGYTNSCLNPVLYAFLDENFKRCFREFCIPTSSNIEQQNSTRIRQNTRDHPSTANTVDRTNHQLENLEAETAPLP

In assay [8] the target is rat Neonicotinoid receptor (NNR), Chrna7 (gene 25302) (UniProt Q05941). Description: NVS_LGIC_rNNR_BungSens: NovaScreen (NVS) Ligand-Gated Ion Channel Assay for rat Neonicotinoid receptor (NNR) (AID 2283315). As to the method:
NVS_LGIC_rNNR_BungSens is a biochemical, single-readout assay that uses extracted gene-proteins from Rat cortical membranes in a tissue-based cell-free assay. Measurements were taken 2.5 hours after chemical dosing in a 48-well plate.NVS_LGIC_rNNR_BungSens is one of one assay component(s) measured or calculated from the NVS_LGIC_rNNR_BungSens assay. It is designed to make measurements of radioligand binding, a form of binding reporter, as detected with scintillation counting signals by Filter-based radiodetection technology.Data from the assay component NVS_LGIC_rNNR_BungSens was analyzed into 1 assay endpoint. This assay endpoint, NVS_LGIC_rNNR_BungSens, was analyzed in the positive analysis fitting direction relative to DMSO as the negative control and baseline of activity. Using a type of binding reporter, loss-of-signal activity can be used to understand changes in the binding as they relate to the gene Chrna7. Furthermore, this assay endpoint can be referred to as a primary readout, because the performed assay has only produced 1 assay endpoint. To generalize the intended target to other relatable targets, this assay endpoint is annotated to the ion channel intended target family, where the subfamily is ligand-gated ion channel. […]

Assay [9] deals with bovine Gamma-Aminobutyric Acid Type A Receptor Agonist (GABAR Agonist), GABRA1 (gene 780973) (UniProt P08219). Description: NVS_LGIC_bGABAR_Agonist: NovaScreen (NVS) Ligand-Gated Ion Channel Assay for bovine Gamma-Aminobutyric Acid Type A Receptor Agonist (GABAR Agonist) (AID 2283338). In short, it runs like this: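 Radioligand binding to bovine cerebellar membranes in agonist format, read by filter-based scintillation counting after 1 h. Primary screen in duplicate at 25 uM, with actives followed in concentration series. Gain of signal versus DMSO.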
Chain of bovine Gamma-Aminobutyric Acid Type A Receptor Agonist (GABAR Agonist), GABRA1 (gene 780973) (P08219 whole entry, looked up): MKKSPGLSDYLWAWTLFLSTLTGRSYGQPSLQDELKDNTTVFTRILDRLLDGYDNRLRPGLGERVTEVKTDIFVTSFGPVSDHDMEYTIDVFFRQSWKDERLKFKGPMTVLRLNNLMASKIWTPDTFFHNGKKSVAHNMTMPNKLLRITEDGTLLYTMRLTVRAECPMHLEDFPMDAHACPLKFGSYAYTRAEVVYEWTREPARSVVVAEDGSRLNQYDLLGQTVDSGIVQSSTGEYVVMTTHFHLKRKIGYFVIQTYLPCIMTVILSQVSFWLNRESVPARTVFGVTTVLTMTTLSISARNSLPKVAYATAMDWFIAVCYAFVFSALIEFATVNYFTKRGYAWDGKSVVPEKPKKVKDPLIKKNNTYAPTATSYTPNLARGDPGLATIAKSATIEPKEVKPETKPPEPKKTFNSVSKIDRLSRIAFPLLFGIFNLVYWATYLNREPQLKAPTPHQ

Assay [10] can be described thus: NVS_IC_rCaBTZCHL: NovaScreen (NVS) Ion Channel Assay for Calcium Channel, Type L, Benzothiazepine Site (CaBTZCHL) (AID 2283337). In short, it runs like this: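 Benzothiazepine-site binding was assessed in a tissue-derived, cell-free rat cortical membrane system. After 1.5 h exposure, radioactivity retained on filters was quantified by scintillation; positive and negative controls accompanied every plate.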

Chain of bovine Estrogen Receptor (ER), ESR1 (gene 407238) (P49884 whole entry, looked up): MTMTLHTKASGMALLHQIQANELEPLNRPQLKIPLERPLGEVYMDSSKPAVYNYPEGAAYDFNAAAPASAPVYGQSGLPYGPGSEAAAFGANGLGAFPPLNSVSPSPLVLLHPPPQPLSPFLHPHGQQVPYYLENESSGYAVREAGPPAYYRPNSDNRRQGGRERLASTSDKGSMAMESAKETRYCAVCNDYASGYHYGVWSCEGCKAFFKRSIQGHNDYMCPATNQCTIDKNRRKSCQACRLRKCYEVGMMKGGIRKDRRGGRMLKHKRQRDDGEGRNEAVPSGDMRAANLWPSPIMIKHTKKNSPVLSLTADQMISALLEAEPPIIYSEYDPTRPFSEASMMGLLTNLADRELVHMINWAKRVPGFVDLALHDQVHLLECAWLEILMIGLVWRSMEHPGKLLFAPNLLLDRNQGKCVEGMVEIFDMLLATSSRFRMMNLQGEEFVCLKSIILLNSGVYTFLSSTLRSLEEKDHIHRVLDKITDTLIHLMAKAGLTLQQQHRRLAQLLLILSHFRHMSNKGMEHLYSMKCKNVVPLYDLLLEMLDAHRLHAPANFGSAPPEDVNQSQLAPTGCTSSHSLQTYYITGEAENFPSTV
Chain of rat Gamma-Aminobutyric Acid Type A Receptor, Non-Selective (GABAR-NonSelective), Gabra1 (gene 29705) (P62813 whole entry, looked up): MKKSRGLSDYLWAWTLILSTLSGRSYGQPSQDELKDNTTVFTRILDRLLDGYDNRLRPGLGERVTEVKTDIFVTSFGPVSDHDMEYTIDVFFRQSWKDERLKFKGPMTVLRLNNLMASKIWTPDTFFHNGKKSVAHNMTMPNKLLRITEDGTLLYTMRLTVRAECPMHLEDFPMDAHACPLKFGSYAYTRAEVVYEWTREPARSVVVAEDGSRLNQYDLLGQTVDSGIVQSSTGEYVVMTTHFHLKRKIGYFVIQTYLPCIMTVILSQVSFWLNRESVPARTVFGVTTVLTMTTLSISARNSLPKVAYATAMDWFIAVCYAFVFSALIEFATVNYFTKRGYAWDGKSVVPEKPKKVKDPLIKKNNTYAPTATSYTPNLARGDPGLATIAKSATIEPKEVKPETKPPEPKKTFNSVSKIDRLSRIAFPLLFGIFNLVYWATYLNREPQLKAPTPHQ
Chain of Estrogen receptor (Homo sapiens) (P03372 whole entry, looked up): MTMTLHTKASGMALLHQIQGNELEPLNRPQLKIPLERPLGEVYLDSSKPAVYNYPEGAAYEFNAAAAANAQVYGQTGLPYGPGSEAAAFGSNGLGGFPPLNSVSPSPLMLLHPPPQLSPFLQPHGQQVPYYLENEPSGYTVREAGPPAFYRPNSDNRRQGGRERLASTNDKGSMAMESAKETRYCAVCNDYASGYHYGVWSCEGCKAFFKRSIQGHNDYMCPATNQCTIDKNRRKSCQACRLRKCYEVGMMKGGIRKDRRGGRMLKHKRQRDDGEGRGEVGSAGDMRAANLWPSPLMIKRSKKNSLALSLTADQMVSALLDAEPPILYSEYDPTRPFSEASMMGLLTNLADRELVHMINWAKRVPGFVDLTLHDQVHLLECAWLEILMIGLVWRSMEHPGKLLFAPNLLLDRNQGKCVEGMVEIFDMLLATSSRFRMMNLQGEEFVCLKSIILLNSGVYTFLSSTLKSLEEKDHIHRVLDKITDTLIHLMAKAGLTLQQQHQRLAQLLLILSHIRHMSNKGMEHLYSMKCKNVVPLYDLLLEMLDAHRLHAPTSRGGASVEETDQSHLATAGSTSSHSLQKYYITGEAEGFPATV
Chain of rat Peripheral-type Benzodiazepine Receptor (PBR), Tspo (gene 24230) (P16257 whole entry, looked up): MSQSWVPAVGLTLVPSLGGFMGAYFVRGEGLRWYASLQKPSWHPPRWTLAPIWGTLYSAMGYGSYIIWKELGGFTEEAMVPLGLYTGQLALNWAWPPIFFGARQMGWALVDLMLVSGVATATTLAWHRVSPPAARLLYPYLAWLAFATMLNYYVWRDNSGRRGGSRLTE
Chain of rat Thyrotropin Releasing Hormone Receptor (TRH), Trhr (gene 25570) (Q01717 whole entry, looked up): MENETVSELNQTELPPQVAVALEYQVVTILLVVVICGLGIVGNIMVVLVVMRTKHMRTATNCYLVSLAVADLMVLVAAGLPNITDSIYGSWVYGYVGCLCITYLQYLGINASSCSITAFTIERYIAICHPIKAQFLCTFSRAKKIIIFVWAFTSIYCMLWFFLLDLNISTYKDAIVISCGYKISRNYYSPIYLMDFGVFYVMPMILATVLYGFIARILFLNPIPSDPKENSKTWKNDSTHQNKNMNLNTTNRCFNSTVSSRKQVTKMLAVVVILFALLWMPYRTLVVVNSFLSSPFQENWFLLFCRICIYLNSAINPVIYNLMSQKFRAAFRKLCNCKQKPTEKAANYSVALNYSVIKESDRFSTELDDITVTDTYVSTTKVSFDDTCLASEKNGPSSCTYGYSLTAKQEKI
Chain of rat Neonicotinoid receptor (NNR), Chrna7 (gene 25302) (Q05941 whole entry, looked up): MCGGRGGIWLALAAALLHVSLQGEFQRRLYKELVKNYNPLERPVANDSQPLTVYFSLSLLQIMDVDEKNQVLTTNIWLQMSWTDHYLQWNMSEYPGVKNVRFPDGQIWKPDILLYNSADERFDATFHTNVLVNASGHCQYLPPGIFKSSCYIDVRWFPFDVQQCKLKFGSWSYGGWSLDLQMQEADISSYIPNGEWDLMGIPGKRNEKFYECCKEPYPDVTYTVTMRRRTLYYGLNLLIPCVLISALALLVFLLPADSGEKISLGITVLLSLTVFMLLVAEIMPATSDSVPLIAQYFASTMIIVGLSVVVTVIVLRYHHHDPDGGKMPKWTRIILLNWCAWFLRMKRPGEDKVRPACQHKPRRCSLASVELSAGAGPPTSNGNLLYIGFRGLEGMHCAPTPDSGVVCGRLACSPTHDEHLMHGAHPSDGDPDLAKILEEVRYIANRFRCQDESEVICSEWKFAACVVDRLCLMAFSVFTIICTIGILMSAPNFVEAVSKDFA

Turning to `CN(C)Cc1cc(CN(C)C)c(O)c(CN(C)C)c1`, the compound was classed as inactive in assay [1] and in [2].
Take `CC1=NN(c2ccc(S(=O)(=O)O)cc2)C(=O)C1N=Nc1ccccc1` (configuration not stated): the compound was called inactive in assay [1].
Consider `O=C(OCc1ccccc1)c1ccc(O)cc1`, for which, in assay [1], the compound was called inactive. In addition, the AC50 (in general, the midpoint of the concentration-response curve, whichever way the signal moves) in assay [3] was 3.77 µM (active); in [4] it was 1.18 µM (active); in assay [2], 0.212 µM (active).
On to `Nc1nc(N)nc(-c2ccccc2)n1`, for which the call in assay [5] and in [4] was inactive.
In the case of `C/C=C/C=C/CCCCCCCO`, the result in assay [1] was inactive.
For the compound `CC(CCC(=O)O)(c1ccc(O)cc1)c1ccc(O)cc1`, the call in assay [1] was inactive. Further, the AC50 is 12.2 µM (active) in [4] and 4.34 µM (active) in assay [2].
For `Nc1ccc(C(=O)O)cc1`, the AC50 in assay [6] is 2.62 µM (active).
Take `CCOC(=O)c1ccccc1C`: in assay [1], the compound was classed as inactive.
`CC/C=C\C/C=C\C/C=C\CCCCCCCC(=O)OC`: the AC50 is 16.1 µM (active) in [7] and 13.3 µM (active) in [3].
`CCCCNS(=O)(=O)c1ccccc1`: the compound was classed as inactive in [1]. In addition, in assay [3], the AC50 was 25 µM (active).
Turning to `C=C1C[C@H]2[C@@H]3C=C(C)C4=CC(=O)CC[C@]4(C)[C@H]3CC[C@]2(C)[C@@]1(OC(C)=O)C(C)=O`, the result in assay [1] and in [4] was inactive. Also, the AC50 in assay [2] was 0.0185 µM (active).
As to `CC(=O)OC(C)c1ccccc1` (configuration not stated), in assay [1], the call was inactive.
For the compound `CCCCCCCCCC[N+](C)(CCCCCCCCCC)CCC[Si](OC)(OC)OC`, the result in assay [1], in assay [4] and in [2] was inactive.
As to `CC(C)(C)NC(=O)[C@H]1CC[C@H]2[C@@H]3CC[C@H]4NC(=O)C=C[C@]4(C)[C@H]3CC[C@]12C`, the result in [1] and in assay [4] was inactive.
Take `COC(=O)[C@H](Cc1ccccc1)NC(=O)[C@@H](N)CC(=O)O` (H-Asp-Phe-OMe): the outcome in [1] was inactive.
As to `O=C(Oc1ccccc1)c1ccccc1C(=O)Oc1ccccc1`, the AC50 in assay [3] was 30.9 µM (active).
On to `CCCCC(C=O)CC` (configuration not stated), for which the call in [1] was inactive.
As for `C=Cc1cccc(C)c1`, in assay [5], the compound was classed as inactive.
Take `CC(C=O)c1ccccc1` (configuration not stated): in [7], the compound was called inactive.
Turning to `CCCCC(CC)COS(=O)(=O)O` (configuration not stated), in assay [1], the compound was called inactive.
Regarding `CC1=CP(=O)(c2ccccc2)CC1` (configuration not stated), the compound was classed as inactive in [8].
As for `CC(C)CCCCCOC(=O)CS`, the AC50 in assay [7] is 39.8 µM (active).
As to `CC(Cl)COP(=O)(OCC(C)Cl)OCC(C)Cl` (configuration not stated), the AC50 in [3] was 13.4 µM (active).
As for `CCCCC(=O)O`, the outcome in [1] was inactive.
The same measure, in the same setting: the value for `CCCCCCC=O` was “inactive”.
Consider `CCOC(=O)c1ccc(C)cc1`, for which, in assay [1], the result was inactive.
`CC(=O)OC1CCCCC1C(C)(C)C` (configuration not stated): in [1], the compound was called inactive.
As to `CC1=C(O)C(=O)C(C)O1` (configuration not stated), the call in [7] was inactive.
`Oc1ccc(-c2ccccc2)c(Cl)c1`: the call in assay [1], in assay [4] and in assay [2] was inactive.
As to `CC(C)[N+](C)(CCOC(=O)C1c2ccccc2Oc2ccccc21)C(C)C`, the AC50 in assay [8] was 9.05 µM (active); in assay [5], 10.1 µM (active).
As for `CCC(C)C(=O)OC` (configuration not stated), the compound was classed as inactive in [5].
For the compound `Cc1ccc([N+](=O)[O-])cc1N`, the AC50 in [6] is 13.8 µM (active).
For `CC1=CCC2CC1C2(C)C` (configuration not stated), the outcome in assay [1] was inactive.
`C1CNCCN1`: the AC50 in assay [6] was 3.59 µM (active); in assay [9], 25 µM (active).
As to `CCN1CN(CC)CN(CC)C1`, the call in assay [1] was inactive.
Turning to `CCOC(=O)C1=NOC(c2ccccc2)(c2ccccc2)C1`, the result in assay [3] was inactive.
With `CCCCNC(=S)NCCCC`, the result in [1] was inactive. Also, the AC50 in [3] is 5.23 µM (active).
Regarding `CCCCCCO`, the call in assay [1] was inactive.
With `COC(OC)(C(=O)c1ccccc1)c1ccccc1`, the AC50 in assay [3] and in assay [2] was 25 µM (active) in each case. For the same compound, the compound was classed as inactive in assay [4] and in assay [2].
`C=CC(=O)OCCCCCCOC(=O)C=C`: the compound was classed as inactive in assay [4] and in assay [2].
In the case of `c1ccc(Nc2cccc3ccccc23)cc1`, the compound was called inactive in assay [4] and in [2].
Consider `C=C(C)C(=O)OCC(O)COc1ccc(C(C)(C)c2ccc(OCC(O)COC(=O)C(=C)C)cc2)cc1` (configuration not stated), for which the result in assay [4] was inactive.
Consider `O=C(Nc1ccccc1)c1cc(Cl)ccc1O`, for which the call in assay [4] and in [2] was inactive.
`Nc1ccc(O)c([N+](=O)[O-])c1`: the compound was called inactive in assay [4] and in assay [2].
For the compound `CCCCCCCCCCCCCCCCCCOS(=O)(=O)O`, the compound was called inactive in assay [4] and in [2].
Regarding `CCOC(=O)/C=C\C(=O)OCC`, the result in assay [4] was inactive.
Same read-out and setting: the same measure for `C=CCCCCCCCCC=O`: “inactive”.
Turning to `Cc1cc(C)n(CO)n1`, the compound was classed as inactive in assay [2].
With `CCCCNS(=O)(=O)c1ccc(C)cc1`, the AC50 in assay [3] was 1.72 µM (active).
On to `C=CC(=O)OCC(C)OCC(C)OCC(C)OC(=O)C=C` (configuration not stated), for which the compound was called inactive in [4] and in assay [2].
`C=C[Si](OCCOC)(OCCOC)OCCOC`: the result in assay [4] was inactive.
Regarding `Oc1ccccc1Cc1ccccc1O`, the result in assay [2] was inactive.
As for `O=c1c(O)c(-c2ccc(O)cc2O)oc2cc(O)cc(O)c12`, the compound was classed as inactive in assay [3] and in [4]. Moreover, in [2], the AC50 is 4.3 µM (active).
On to `CCCCCCCOC(=O)c1ccc(O)cc1`, for which, in assay [3], the outcome was inactive. Further, the AC50 in assay [4] was 13.2 µM (active); in assay [2] it was 3.5 µM (active).
As for `N=C1C=CC(=C(c2ccc(N)cc2)c2ccc(N)cc2)C=C1`, the result in assay [2] was inactive.
Same read-out and setting: the same measure for `CO[Si](C)(C)OC`: “inactive”.
As for `C[Si](C)(C)N[Si](C)(C)C`, the result in assay [4] and in [2] was inactive.
Turning to `CCCCCCCCC(CO)CCCCCC` (configuration not stated), the outcome in assay [10] was inactive.
Take `CCCCCCCCCCCC(=O)N(C)CC(=O)O`: in assay [2], the compound was called inactive.
